According to the supplement of paper PMC9262897, “Low-cost anti-mycobacterial drug discovery using engineered E. coli” (Nature Communications, 2022):
Where a name gives a salt, the structure may show the parent alone. ± gives the standard deviation of the averaged measurements.

system: E. coli TESEC Mtb Alr; assay: growth (OD600 after 10 h); higher = more growth (less inhibition); details: arabinose 1000000 nM; compound 0.1 mM; raw OD600 reference: median of DMSO wells 0.193, cell-free background 0.041
Description: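 TESEC Mtb Alr E. coli, or the Alr+ wild-type control, in 384-well plates with Prestwick library compounds at 0.1 mM and 1% DMSO, across arabinose induction levels of 1E3 to 1E7 nM. Growth is read as OD600 after 10 h at 37 °C in triplicate biological replicates.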

Row | SMILES | growth
1 | O=C1[C@H]2CCCC[C@H]2C(=O)N1CCCCN1CCN(c2nsc3ccccc23)CC1 [Perospirone] | 0.103 ± 0.0012
2 | CN1CCCC(CC2c3ccccc3Sc3ccccc32)C1 (stereo not drawn) [Metixene hydrochloride] | 0.04163 ± 0.00021
3 | C[C@H]1O[C@H](O[C@H]2[C@H](O)[C@@H](O)[C@@H](O[C@@H]([C@H](O)[C@@H](O)C=O)[C@H](O)CO)O[C@@H]2CO)[C@H](O)[C@@H](O)[C@@H]1N[C@H]1C=C(CO)[C@@H](O)[C@H](O)[C@H]1O [Acarbose] | 0.182 ± 0.0045
4 | O=C(Oc1cccc2cccnc12)c1ccccc1 [Benzoxiquine] | 0.198 ± 0.011
5 | O=P(O)(O)C(O)(Cn1ccnc1)P(=O)(O)O [Zoledronic acid hydrate] | 0.211 ± 0.0037
6 | Clc1ccc(COC(Cn2ccnc2)c2ccc(Cl)cc2Cl)c(Cl)c1 (stereo not drawn) [Miconazole] | 0.03923 ± 0.00025
7 | CC[N+](CC)(CC)CCC(O)(c1ccccc1)C1CCCCC1 (stereo not drawn) [Tridihexethyl chloride] | 0.185 ± 0.015
8 | COc1ccc(-c2ccc3cc(C(=O)O)ccc3c2)cc1C12CC3CC(CC(C3)C1)C2 [Adapalene] | 0.223 ± 0.016
9 | CC1=Nc2ccc(Cl)cc2S(=O)(=O)N1 [Diazoxide] | 0.189 ± 0.01
10 | COCCCOc1ccnc(C[S+]([O-])c2nc3ccccc3[nH]2)c1C (stereo not drawn) [Rabeprazole Sodium salt] | 0.0782 ± 0.0026
11 | O=C(O)c1cc(/N=N/c2ccc(S(=O)(=O)Nc3ccccn3)cc2)ccc1O [Sulfasalazine] | 0.169 ± 0.011
12 | Cc1c(O)c(=O)n(-c2ccccc2)n1C [Antipyrine, 4-hydroxy] | 0.182 ± 0.004
13 | C[C@]12C[C@H](O)[C@H]3[C@@H](CCC4=CC(=O)CC[C@@]43C)[C@@H]1CC[C@@H]2C(=O)CO [Corticosterone] | 0.16 ± 0.0065
14 | CC(CN(C)C)CN1c2ccccc2Sc2ccccc21 (stereo not drawn) [Trimeprazine tartrate] | 0.129 ± 0.0014
15 | C[C@@H]1C[C@H]2[C@@H]3C[C@H](F)C4=CC(=O)C=C[C@]4(C)[C@@]3(F)[C@@H](O)C[C@]2(C)[C@@]1(O)C(=O)COC(=O)C(C)(C)C [Flumethasone pivalate] | 0.182 ± 0.022
16 | COc1cc(C)c(/C=C/C(C)=C/C=C/C(C)=C/C(=O)O)c(C)c1C [Acitretin] | 0.06247 ± 0.00031
17 | CC(=O)OCC1=C(C(=O)O)N2C(=O)[C@@H](NC(=O)Cc3cccs3)[C@H]2SC1 [Cephalothin sodium salt] | 0.172 ± 0.0079
18 | CC(C)NCC(O)c1ccc(O)c(O)c1 (single isomer, unassigned; (+)) [(+)-Isoproterenol (+)-bitartrate salt] | 0.149 ± 0.0077
19 | CCC1(c2ccccc2)C(=O)NCNC1=O [Primidone] | 0.18 ± 0.0097
20 | CC(C)(C)C(=O)OCOC(=O)[C@@H]1N2C(=O)[C@@H](/N=C/N3CCCCCC3)[C@H]2SC1(C)C [Pivmecillinam hydrochloride] | 0.191 ± 0.016
21 | CC(C)N1CCN(c2ccc(OCC3COC(Cn4cncn4)(c4ccc(Cl)cc4Cl)O3)cc2)CC1 (stereo not drawn) [Terconazole] | 0.205 ± 0.0063
22 | Cc1cc(C(C)(C)C)c(O)c(C)c1CC1=NCCN1 [Oxymetazoline hydrochloride] | 0.17 ± 0.011
23 | Cc1ccc(O)c([C@H](CCN(C(C)C)C(C)C)c2ccccc2)c1 [Tolterodine tartrate] | 0.148 ± 0.0076
24 | CN1CCCN(C(c2ccccc2)c2ccc(Cl)cc2)CC1 (stereo not drawn) [Homochlorcyclizine dihydrochloride] | 0.0532 ± 0.00092
25 | NC[C@H]1CC[C@H](C(=O)O)CC1 [Tranexamic acid] | 0.186 ± 0.002
26 | Cc1cc(-c2ccccc2)nnc1NCCN1CCOCC1 [Minaprine dihydrochloride] | 0.155 ± 0.004
27 | COc1ccc(C[C@@H]2c3cc(OC)c(OC)cc3CC[N@+]2(C)CCC(=O)OCCCCCOC(=O)CC[N@@+]2(C)CCc3cc(OC)c(OC)cc3[C@H]2Cc2ccc(OC)c(OC)c2)cc1OC [Cisatracurium besylate] | 0.119 ± 0.0042
28 | N#Cc1cc(NC(=O)C(=O)O)c(Cl)c(NC(=O)C(=O)O)c1 [Lodoxamide] | 0.205 ± 0.013
